Nuclei count, normalised and p53-positive nuclei, normalised data for six compounds are collected here from PubChem BioAssay AID1508601 (ICCB-Longwood Screening Facility, Harvard Medical School, 2020).

Out of some 5,700 compounds screened, about 85 (1%) were called active. No stated cut-off is given here; in the data, active means p53-positive nuclei above about 36% (passing the limit was not always enough); inactive means the rest. Many of the other results were omitted from the sample, so actives are more common in it than they were.

Assay [1] can be described thus: p53 stabilisation in HPV-positive human cells, imaging, p53-positive nuclei imaging, 24 h, 48 h (AID 1508601). To be noted: 24/48 h.
The target in assay [2] is Cellular tumor antigen p53 (Homo sapiens) (UniProt P04637). The description is as above. The settings on record: 24/48 h, stronger effect = higher value.
[3] abbreviates: measured here: cell number at 24 h, Library stock concentration: 10 mM.
Setting [4] is: measured here: cell number at 48 h, Library stock concentration: 10 mM.
[5] abbreviates: Library stock concentration: 10 mM.
Setting [6] is: measured here: p53 positive nuclei at 24 h, Library stock concentration: 10 mM.
The mark [7] stands for this setting: measured here: cell number at 24 h, concentration not given here.
[8] abbreviates: measured here: cell number at 48 h, concentration not given here.
[9] abbreviates: measured here: p53 positive nuclei at 24 h, concentration not given here.
Setting [10] is: measured here: cell number at 24 h, Library stock concentration: 46 uM.
Setting [11] is: measured here: cell number at 24 h, Library stock concentration: 278 uM.
Setting [12] is: measured here: cell number at 24 h, Library stock concentration: 1.67 mM.
The mark [13] stands for this setting: measured here: cell number at 48 h, Library stock concentration: 46 uM.
Where [14] appears, read: measured here: cell number at 48 h, Library stock concentration: 278 uM.
Where [15] appears, read: measured here: cell number at 48 h, Library stock concentration: 1.67 mM.
Setting [16] is: Library stock concentration: 46 uM.
[17] abbreviates: Library stock concentration: 278 uM.
Setting [18] is: Library stock concentration: 1.67 mM.
Setting [19] is: measured here: p53 positive nuclei at 24 h, Library stock concentration: 46 uM.
Where [20] appears, read: measured here: p53 positive nuclei at 24 h, Library stock concentration: 278 uM.
Setting [21] is: measured here: p53 positive nuclei at 24 h, Library stock concentration: 1.67 mM.

Cellular tumor antigen p53 (Homo sapiens), sequence (P04637 whole entry, looked up): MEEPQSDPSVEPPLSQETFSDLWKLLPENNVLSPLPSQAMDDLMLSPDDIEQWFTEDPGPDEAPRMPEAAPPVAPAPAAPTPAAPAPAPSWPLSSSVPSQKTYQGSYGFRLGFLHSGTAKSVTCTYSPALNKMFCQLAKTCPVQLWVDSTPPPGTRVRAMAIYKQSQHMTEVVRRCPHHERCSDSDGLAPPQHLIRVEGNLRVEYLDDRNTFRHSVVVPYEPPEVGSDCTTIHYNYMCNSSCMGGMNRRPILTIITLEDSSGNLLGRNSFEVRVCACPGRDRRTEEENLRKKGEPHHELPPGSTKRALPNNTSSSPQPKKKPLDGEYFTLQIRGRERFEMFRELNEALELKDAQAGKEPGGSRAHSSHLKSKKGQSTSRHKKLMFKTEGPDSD

As for `CCn1cnc2c(Nc3cccc(Cl)c3)nc(NC3CCCCC3N)nc21` (stereo unspecified), the nuclei count, normalised in assay [1] (measured here: cell number at 24 h, Library stock concentration: 80 uM) was found to be 108%; in assay [1] (measured here: cell number at 24 h, Library stock concentration: 400 uM), 103%; in assay [1] (measured here: cell number at 24 h, Library stock concentration: 2 mM), 91.4%; in assay [1] (setting [3]), 32.2%; in assay [1] (measured here: cell number at 48 h, Library stock concentration: 80 uM), 110%; in assay [1] (measured here: cell number at 48 h, Library stock concentration: 400 uM) it was 104%. Besides, the nuclei count, normalised in assay [1] (measured here: cell number at 48 h, Library stock concentration: 2 mM) is 98.2%; in assay [1] (setting [4]), 21.9%. Besides, the p53-positive nuclei, normalised was -0.102% (inactive) in assay [2] (Library stock concentration: 80 uM); -0.0205% (inactive) in assay [2] (Library stock concentration: 400 uM); 0.0322% (inactive) in assay [2] (Library stock concentration: 2 mM); 61.8% (active) in assay [2] (setting [5]); 0.0806% in assay [2] (measured here: p53 positive nuclei at 24 h, Library stock concentration: 80 uM); 0.000598% in assay [2] (measured here: p53 positive nuclei at 24 h, Library stock concentration: 400 uM). The p53-positive nuclei, normalised in assay [2] (measured here: p53 positive nuclei at 24 h, Library stock concentration: 2 mM) amounted to 0.126%; in assay [2] (setting [6]) it was 48.5%.

Consider `CCCCCCCCCCCCCCCCOC[C@H](COP(=O)([O-])OCC[N+](C)(C)C)OC(C)=O`, for which the nuclei count, normalised in assay [1] (setting [7]) and in assay [1] (setting [8]) was 107% each time. Also, the p53-positive nuclei, normalised is -0.0025% (inactive) in assay [2] (concentration not given here) and -0.0227% in assay [2] (setting [9]).

As for `CCCCC/C=C\C/C=C\C/C=C\C/C=C\CCCC(=O)NC(CO)CO`, the nuclei count, normalised came to 103% in assay [1] (setting [7]) and 109% in assay [1] (setting [8]). The results for the p53-positive nuclei, normalised in assay [2] (concentration not given here) and in assay [2] (setting [9]) were 0.067% (inactive) and -0.135%, respectively.

Regarding `CC1CN(Cc2ccc(F)cc2)CCN1C(=O)COc1ccc(Cl)cc1NC(N)=O` (stereo unspecified), the nuclei count, normalised came out at 113% in assay [1] (setting [10]); 111% in assay [1] (setting [11]); 113% in assay [1] (setting [12]); 116% in assay [1] (setting [3]); 112% in assay [1] (setting [13]); 110% in assay [1] (setting [14]). Besides, the nuclei count, normalised in assay [1] (setting [15]) and in assay [1] (setting [4]) was 112% each time. Also, the p53-positive nuclei, normalised in assay [2] (setting [16]) is -0.174% (inactive); in assay [2] (setting [17]) it was -0.135% (inactive); in assay [2] (setting [18]), -0.0557% (inactive); in assay [2] (setting [5]), -0.323% (inactive); in assay [2] (setting [19]) it was 0.0345%; in assay [2] (setting [20]) it was -0.0826%. The p53-positive nuclei, normalised in assay [2] (setting [21]) is -0.151%; in assay [2] (setting [6]) it was 0.0332%.

Take `COc1ccc2c3c([nH]c2c1)C(CC(C)C)N1C(=O)C(CCC(=O)OC(C)(C)C)NC(=O)C1C3` (stereo unspecified): the nuclei count, normalised in assay [1] (setting [10]) amounted to 116%; in assay [1] (setting [11]) it was 114%; in assay [1] (setting [12]), 116%; in assay [1] (setting [3]) it was 118%; in assay [1] (setting [13]), 111%; in assay [1] (setting [14]), 106%. In addition, the nuclei count, normalised is 106% in assay [1] (setting [15]) and 108% in assay [1] (setting [4]). The p53-positive nuclei, normalised in assay [2] (setting [16]) was -0.285% (inactive); in assay [2] (setting [17]) it was -0.0842% (inactive); in assay [2] (setting [18]) it was -0.358% (inactive); in assay [2] (setting [5]), -0.016% (inactive); in assay [2] (setting [19]), -0.0846%; in assay [2] (setting [20]), 0.0359%. For the same compound, the results for the p53-positive nuclei, normalised in assay [2] (setting [21]) and in assay [2] (setting [6]) were -0.151% and 0.0251%, respectively.

Take `NOCCC(N)C(=O)O` (stereo unspecified): the nuclei count, normalised in assay [1] (measured here: cell number at 24 h, Library stock concentration: 500 nM) was 99.2%; in assay [1] (measured here: cell number at 24 h, Library stock concentration: 1.5 uM), 103%; in assay [1] (measured here: cell number at 24 h, Library stock concentration: 4.6 uM), 103%; in assay [1] (measured here: cell number at 24 h, Library stock concentration: 13.7 uM), 107%; in assay [1] (measured here: cell number at 24 h, Library stock concentration: 41 uM) it was 111%; in assay [1] (measured here: cell number at 24 h, Library stock concentration: 123 uM), 113%. The nuclei count, normalised in assay [1] (measured here: cell number at 24 h, Library stock concentration: 370 uM) turned out to be 115%; in assay [1] (measured here: cell number at 24 h, Library stock concentration: 1.111 mM), 106%; in assay [1] (measured here: cell number at 24 h, Library stock concentration: 3.333 mM) it was 110%; in assay [1] (setting [3]), 97.4%; in assay [1] (measured here: cell number at 48 h, Library stock concentration: 500 nM) it was 98.5%; in assay [1] (measured here: cell number at 48 h, Library stock concentration: 1.5 uM) it was 106%. Moreover, the nuclei count, normalised is 104% in assay [1] (measured here: cell number at 48 h, Library stock concentration: 4.6 uM); 112% in assay [1] (measured here: cell number at 48 h, Library stock concentration: 13.7 uM); 113% in assay [1] (measured here: cell number at 48 h, Library stock concentration: 41 uM); 115% in assay [1] (measured here: cell number at 48 h, Library stock concentration: 123 uM); 114% in assay [1] (measured here: cell number at 48 h, Library stock concentration: 370 uM); 108% in assay [1] (measured here: cell number at 48 h, Library stock concentration: 1.111 mM). The nuclei count, normalised was 112% in assay [1] (measured here: cell number at 48 h, Library stock concentration: 3.333 mM) and 102% in assay [1] (setting [4]). In addition, the p53-positive nuclei, normalised in assay [2] (Library stock concentration: 500 nM) was -0.0211% (inactive); in assay [2] (Library stock concentration: 1.5 uM) it was -0.092% (inactive); in assay [2] (Library stock concentration: 4.6 uM) it was -0.0486% (inactive); in assay [2] (Library stock concentration: 13.7 uM) it was -0.0639% (inactive); in assay [2] (Library stock concentration: 41 uM), 0.121% (inactive); in assay [2] (Library stock concentration: 123 uM), -0.0786% (inactive). Further, the p53-positive nuclei, normalised in assay [2] (Library stock concentration: 370 uM) was -0.0673% (inactive); in assay [2] (Library stock concentration: 1.111 mM), -0.0556% (inactive); in assay [2] (Library stock concentration: 3.333 mM), -0.0652% (inactive); in assay [2] (setting [5]), -0.0323% (inactive); in assay [2] (measured here: p53 positive nuclei at 24 h, Library stock concentration: 500 nM), 0.111%; in assay [2] (measured here: p53 positive nuclei at 24 h, Library stock concentration: 1.5 uM), -0.132%. Moreover, the p53-positive nuclei, normalised was -0.00649% in assay [2] (measured here: p53 positive nuclei at 24 h, Library stock concentration: 4.6 uM); -0.187% in assay [2] (measured here: p53 positive nuclei at 24 h, Library stock concentration: 13.7 uM); 0.0689% in assay [2] (measured here: p53 positive nuclei at 24 h, Library stock concentration: 41 uM); -0.0424% in assay [2] (measured here: p53 positive nuclei at 24 h, Library stock concentration: 123 uM); 0.0115% in assay [2] (measured here: p53 positive nuclei at 24 h, Library stock concentration: 370 uM); 0.0344% in assay [2] (measured here: p53 positive nuclei at 24 h, Library stock concentration: 1.111 mM). The p53-positive nuclei, normalised in assay [2] (measured here: p53 positive nuclei at 24 h, Library stock concentration: 3.333 mM) is -0.136%; in assay [2] (setting [6]) it was -0.121%.
